HT1080 IDH1KD tx: qHTS for induction of synthetic lethality in tumor cells producing 2HG: qHTS for the HT-1080-IDH1KD cell line. HT-1080 IDH1 knockdown viability, ATP luminescence, 48 h. Potency, µM (titrated, usually from 46.1 µM), hits mostly cytotoxic. actives 2% (n = 360,000)
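After a 2 h attachment period, IDH1KD HT-1080 cells took pin-transferred compound for 48 h at 37 °C; ATP-based luminescence after 10 min room-temperature reagent incubation reported viability.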
DT40 TDP1 no CPT: qHTS for Inhibitors of human tyrosyl-DNA phosphodiesterase 1 (TDP1): qHTS in cells in absence of CPT; DT40 Tdp1-/- hTDP1 cells, no CPT, ATP luminescence, 48 h; Potency, µM (top dose mostly 46.2 µM), hits mostly inhibitors; actives 15% (n = 420,000); AID 686978, 2013; further: nearly all actives have a fitted effect of over 55% in size
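Compound effects on proliferation are scored in DT40 Tdp1-/-;hTDP1 cells in the absence of CPT. ATP levels (CellTiter-Glo luminescence) are recorded after a ≥48 hr, 37 °C incubation.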
IL1B secr inh: qHTS for Inhibitors of Inflammasome Signaling: IL-1-beta AlphaLISA Primary Screen. THP-1 LPS/ATP IL-1B secretion, AlphaLISA, 16 h; hits give low values. actives 4.7% (n = 360,000). activity change, % at 57.5 µM; in the data active means activity change below about -50%; inconclusive means mostly about -30% to -49%
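THP-1 cells pretreated 1 hr with compounds (up to 57.5 uM final), then stimulated with LPS (250 ng/mL final) plus ATP (1.25 mM final); secreted IL-1B measured by AlphaLISA after 16 hr, decreased signal indicating inhibition.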
HT1080-NT tox: qHTS for induction of synthetic lethality in tumor cells producing 2HG: qHTS for the HT-1080-NT fibrosarcoma cell line; HT-1080-NT fibrosarcoma viability, CellTiter-Glo ATP luminescence, 48 h; Potency, µM (series often up to 46.1 µM), actives largely listed as cytotoxic; actives 1.6% (n = 360,000); AID 686970, 2013;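 further: NT is the 2HG producing partner of a matched IDH1 knockdown line; nearly all actives have a fitted effect of over 55% in size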
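A 48-hour cytotoxicity screen used HT-1080-NT cells plated 2 hours before compound delivery. ATP-based CellTiter-Glo luminescence measured viability, normalized to DMSO and no-cell controls.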
uPA surface inh: qHTS for Inhibitors of Cell Surface uPA Generation; cell surface uPA generation assay, qHTS; Potency, µM (highest dose often 38.3 µM), hits mostly inhibitors; actives 0.31% (n = 330,000); AID 540303, 2011; active means well fitted inhibition curve with a large enough effect; inconclusive means small, poorly fitted or top-dose-only effect; inactive means no such curve, though single readings can be large or run the other way; tested in mouse RAW 264.7 cells; further: nearly all actives have a fitted effect of over 55% in size
TDP1 cell CPT: qHTS for Inhibitors of human tyrosyl-DNA phosphodiesterase 1 (TDP1): qHTS in cells in presence of CPT | actives 12% (n = 420,000) | Potency, µM (highest dose often 46.2 µM), actives largely listed as inhibitors | chicken DT40 Tdp1-/-;hTDP1 cells + 20 nM CPT, ATP luminescence, 48 h; further: nearly all actives have a fitted effect of over 55% in size
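Chicken DT40 Tdp1-/- cells complemented with human TDP1, 400 cells/well, exposed to compounds plus 20 nM camptothecin for at least 48 h at 37 C; viability read as ATP content by CellTiter-Glo luminescence.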
Large screens that a line does not name were inactive. This is a sample that favours compounds with a hit; in the whole collection about 19% have one here. Unless noted, the call rests on the fitted dose curve; in most records, active means well fitted curve in the direction sought with a large enough effect; inconclusive means small, poorly fitted or top-dose-only effect, or another doubt; inactive means no such curve, though single readings can be large; an effect the other way counts as inactive or inconclusive.

CCOc1cccc(N(C(=O)C2COc3ccccc3O2)C(C(=O)NC2CCCCC2)c2ccc(O)cc2)c1 (configuration not stated)	DT40 TDP1 no CPT inconclusive
Cc1ccc2nc(CC(O)(c3ccccc3)c3ccccc3)ccc2c1	DT40 TDP1 no CPT 20.6µM, TDP1 cell CPT inconclusive (no result: uPA surface inh)
COc1ccc(C(=O)N2CCN(c3ccccc3)CC2)cc1S(=O)(=O)N1CCCC1	none
CCCOc1ccc(/C=C/C(=O)N2CCN(C(=O)c3ccco3)CC2)cc1OC	DT40 TDP1 no CPT 13µM, TDP1 cell CPT inconclusive (no result: uPA surface inh)
Cc1ccc(Cc2c(-c3ccccc3)nc3ccc(Br)cn23)cc1	DT40 TDP1 no CPT inconclusive, TDP1 cell CPT inconclusive (no result: uPA surface inh)
CCCCCCN1C2=NCCCN2c2ccccc21	DT40 TDP1 no CPT 16µM, uPA surface inh inconclusive, TDP1 cell CPT 18µM
O=C(N/N=C/c1ccc(F)cc1)c1sccc1OCc1ccc(F)cc1	HT1080 IDH1KD tx 16µM, DT40 TDP1 no CPT 18µM, HT1080-NT tox 13µM, TDP1 cell CPT 16µM
CCc1ccc(NC(=O)N2CCN(C(=O)C3CCCO3)CC2)cc1 (configuration not stated)	none
Cc1ccc(OCC(=O)NNC(=S)NC(=O)C2CCCCC2)c(C)c1	DT40 TDP1 no CPT 21µM, TDP1 cell CPT inconclusive
CCCn1c(=O)n(-c2ccccc2)c(=O)c2sc3ccccc3c21	DT40 TDP1 no CPT inconclusive (no result: HT1080 IDH1KD tx, IL1B secr inh, HT1080-NT tox, uPA surface inh)
COc1ccc(NC(=O)c2cc3nc(-c4ccc(Cl)c(Cl)c4)cc(C(F)(F)F)n3n2)c(OC)c1	none (no result: HT1080 IDH1KD tx, IL1B secr inh, HT1080-NT tox, uPA surface inh)
CC1C(=O)Nc2ccc(S(=O)(=O)N3CCCCCC3)cc21 (configuration not stated)	uPA surface inh inconclusive
CCOC(=O)c1ccc(CNc2ncnc3nc[nH]c23)cc1	DT40 TDP1 no CPT 11.2µM, TDP1 cell CPT 3.98µM (no result: HT1080 IDH1KD tx, IL1B secr inh, HT1080-NT tox, uPA surface inh)
COc1ccc(NCc2n[nH]c(=O)c3ccccc23)cc1	DT40 TDP1 no CPT inconclusive, TDP1 cell CPT inconclusive
c1ccc(CN2CC[C@@H](Nc3nccn4ccnc34)C2)cc1	TDP1 cell CPT inconclusive (no result: uPA surface inh)
COc1cccc(N2CCN(C(=O)c3ccc4ccccc4c3)CC2)c1	DT40 TDP1 no CPT inconclusive, TDP1 cell CPT inconclusive
O=C(Nc1cccc(Cl)c1)N(CCN1CCOCC1)Cc1cccc(Cl)c1	HT1080 IDH1KD tx inconclusive, DT40 TDP1 no CPT inconclusive, IL1B secr inh -76, HT1080-NT tox inconclusive, TDP1 cell CPT inconclusive
CC(C)NC(=O)Cn1cc(C(=O)COc2ccccc2)c2ccccc21	none
Nc1ccccc1C#CCCCCO	uPA surface inh inconclusive
CC(C)(C(=O)O)c1ccc([C@H](O)CCCN2CCC(C(O)(c3ccccc3)c3ccccc3)CC2)cc1	HT1080-NT tox inconclusive
CC(/C=N/NC(=O)CSc1ccccn1)=C\c1ccc(C(C)C)cc1	DT40 TDP1 no CPT 10.3µM, TDP1 cell CPT inconclusive
COc1ccc(CN2CCN(C(=O)c3cccc4ccccc34)CC2)cc1Br	HT1080 IDH1KD tx inconclusive, DT40 TDP1 no CPT inconclusive, IL1B secr inh -64.5, HT1080-NT tox inconclusive
CC(C)OC(=O)Nc1ccc2c(c1)N(C(=O)CCN1CCOCC1)c1ccccc1CC2	DT40 TDP1 no CPT inconclusive
COc1ccccc1C(=O)NCC1(c2ccccc2)CCCC1	DT40 TDP1 no CPT inconclusive, IL1B secr inh -77, TDP1 cell CPT 16µM
Nc1c(C(=O)Nc2ccccc2Cl)nnn1Cc1cccc(Cl)c1	none (no result: HT1080 IDH1KD tx, IL1B secr inh, HT1080-NT tox, uPA surface inh)
CCNc1ncc2nc(CCc3ccccc3)c(=O)n(Cc3cccc(OC)c3)c2n1	none (no result: HT1080 IDH1KD tx, IL1B secr inh, HT1080-NT tox, uPA surface inh)
CCc1c(C)nc2nncn2c1NCc1ccc(Cl)cc1	DT40 TDP1 no CPT 4.61µM, TDP1 cell CPT 8.2µM (no result: HT1080 IDH1KD tx, IL1B secr inh, HT1080-NT tox, uPA surface inh)
Cc1cc2ccccc2n2c(SCC(=O)Nc3ccc(S(=O)(=O)N4CCC(C)CC4)cc3)nnc12	DT40 TDP1 no CPT 23µM, TDP1 cell CPT 29µM
COCCCNc1nc2nonc2nc1N1CCN(Cc2cccc(C)c2)CC1	DT40 TDP1 no CPT inconclusive, TDP1 cell CPT inconclusive
CN1CCN(CCCNC(=O)c2ccc(/C=C3\Sc4ccccc4N(Cc4ccccc4F)C3=O)cc2)CC1	HT1080 IDH1KD tx inconclusive, DT40 TDP1 no CPT inconclusive, HT1080-NT tox 23µM, uPA surface inh inconclusive, TDP1 cell CPT inconclusive
CCC(=O)N1CCc2cc(S(=O)(=O)NC(C(=O)NCc3ccc(OC)cc3)C(C)C)ccc21 (configuration not stated)	none (no result: HT1080 IDH1KD tx, IL1B secr inh, HT1080-NT tox, uPA surface inh)
COc1ccccc1-c1ccc(C(=O)N2CCC(N3CCc4ccccc4C3)CC2)c(N(C)CC2COCCO2)n1 (configuration not stated)	none (no result: HT1080 IDH1KD tx, IL1B secr inh, HT1080-NT tox, uPA surface inh)
O=C(C1CCC(Cn2c(=O)c3sccc3n(Cc3cccc(F)c3)c2=O)CC1)N1CCOCC1 (configuration not stated)	DT40 TDP1 no CPT 16µM, TDP1 cell CPT inconclusive (no result: HT1080 IDH1KD tx, IL1B secr inh, HT1080-NT tox, uPA surface inh)
COc1cccc(/C=N/NC(=O)c2c(-c3ccccc3)noc2C)c1O	HT1080 IDH1KD tx inconclusive, DT40 TDP1 no CPT 4.6µM, TDP1 cell CPT 4.1µM
Cc1ccc(NC(=O)CN2C(=O)CCSc3ccc(S(=O)(=O)N4CCCC4)cc32)cc1	DT40 TDP1 no CPT inconclusive
Cc1c(-c2ccc(Br)cc2)nc2ccccn12	DT40 TDP1 no CPT inconclusive, IL1B secr inh -80.9, HT1080-NT tox inconclusive
O=C(c1cc(-c2ccco2)on1)N1CCN(C(c2ccccc2)c2ccccc2)CC1	HT1080 IDH1KD tx inconclusive, DT40 TDP1 no CPT 16µM, HT1080-NT tox inconclusive, TDP1 cell CPT 16µM (no result: uPA surface inh)
CSc1ccc(NC(=O)NCCCN2CCN(c3ccccc3F)CC2)cc1	HT1080 IDH1KD tx inconclusive, DT40 TDP1 no CPT 21µM, IL1B secr inh inconclusive, HT1080-NT tox inconclusive, TDP1 cell CPT 21µM
COc1ccc(NC(=O)C2CCCO2)cc1 (configuration not stated)	none
CC(=O)c1cccc(OCc2cc(C(=O)N3CC4C[C@@H]5CC3C[C@H](C4)C5)no2)c1	DT40 TDP1 no CPT 1.5µM, TDP1 cell CPT 2.6µM
CC(C)NC(=O)c1ccc(COc2ccc(C(C)(C)C)cc2)o1	DT40 TDP1 no CPT 13µM, HT1080-NT tox inconclusive, TDP1 cell CPT inconclusive
CCOC(=O)c1c(-c2ccccc2)csc1NC(=O)CCN1C(=O)c2ccccc2C1=O	DT40 TDP1 no CPT inconclusive
CCCCN(CCCC)CCNC(=O)c1cn(CC)c2ccc(S(=O)(=O)N3CCc4ccccc4C3)cc2c1=O	DT40 TDP1 no CPT 23µM, TDP1 cell CPT 21µM
COc1ccccc1NC(=O)NC(=O)c1ccccc1	DT40 TDP1 no CPT inconclusive

Assay outcomes as filed in PubChem BioAssay.
